Assay outcomes: PubChem, National Center for Advancing Translational Sciences (NCATS)
SARS PLpro yeast: blocks SARS-CoV papain-like protease in a yeast assay. S. cerevisiae expressing SARS-CoV PLpro, growth rescue. Potency, µM (doses to about 32.9 µM), actives largely listed as activators. 330,000 tested, 0.19% active; calls by dose curve; note: nearly all actives have a fitted effect of over 55% in size
Pf growth 96h: P. falciparum growth inhibition at 96 hour, primary screen for plastid delayed-death inhibitors | P. falciparum luciferase reporter growth, 96 h | Potency, µM (titrated, usually from 28.7 µM), hits mostly inhibitors | 320,000 tested, 6.9% active | AID 504834
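Erythrocytes infected with luciferase-expressing P. falciparum were dispensed at 2% hematocrit and 0.05% parasitemia (final), then incubated with compounds 96 hours at 37 C in 5% CO2. Luminescence after detection reagent addition reported growth.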
NS1 function inh: inhibitors of influenza NS1 protein function | Potency, µM (top dose mostly 46.1 µM) | 270,000 tested, 0.4% active; calls by dose curve; note: actives are rising curves; nearly all actives have a fitted effect of over 50% in size
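Recovery from NS1-induced slow growth read by OD600 in budding yeast switched to galactose assay medium (pH 6.0, -URA) at 1:100 dilution. Compound 23 nl per well; the matching strain lacking NS1 serves as control.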
Pf growth 48h: inhibits P. falciparum growth in the first generation, 48 h | P. falciparum luciferase growth in erythrocytes, 48 h | AID 504832 | 310,000 tested, 5.9% active | Potency, µM (doses to about 28.7 µM), most hits filed as inhibitors
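Luciferase-expressing P. falciparum in infected erythrocytes (2% hematocrit, 0.1% parasitemia final) in RPMI 1640/0.5% Albumax were exposed to compound for 48 hours at 37 C, 5% CO2; growth read as luminescence.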
Large screens that a line does not name were inactive. The list is not random: actives were taken first. Their share in the collection is about 10%. Unless noted, calls come from the whole dose curve; as a rule, active = well fitted inhibition curve with a large enough effect; inconclusive = small, poorly fitted or top-dose-only effect, or another doubt; inactive = no such curve, though single readings can be large or run the other way.

Cc1c(C(=O)NCCCN2CCCCC2)oc2ccc3c(c12)C(O)CC1(CCCCC1)O3 (stereo unspecified)	Pf growth 48h 8.3µM
CCN(CC(=O)Nc1ccc(NC(C)=O)cc1)C(=O)/C=C/c1cn(Cc2ccccc2)nc1-c1cccnc1	Pf growth 96h 10µM, Pf growth 48h inconclusive (no result: NS1 function inh)
CCC(C(=O)NC(C)(C)C)N(Cc1cccs1)C(=O)CNS(=O)(=O)c1ccccc1 (stereo unspecified)	Pf growth 48h 2.3µM
COC(=O)CSc1nc2c(c(-c3ccc(O)cc3)c1C#N)CCCC2	none
COCCN(C(=S)Nc1c(C)cccc1C)C(C)c1ccco1 (stereo unspecified)	none
NS(=O)(=O)c1cccc(NS(=O)(=O)c2cccc(C(F)(F)F)c2)c1	none
Cc1ccc(-c2csc3ncn(Cc4ccc(C(=O)O)cc4)c(=O)c23)cc1C	Pf growth 96h 12µM
CCN(CC)S(=O)(=O)c1ccc(C(=O)N2CCN(c3ncccn3)CC2)cc1	none
COc1ccc(/C=N/NC(=O)C(=O)/C=C2\NC3(CCCC3)Cc3ccccc32)cc1	Pf growth 96h inconclusive, Pf growth 48h inconclusive
CCOc1ccc(NC(=O)CN(C)C(=O)c2cc(C)nc3ccccc23)cc1OCC	Pf growth 96h inconclusive, Pf growth 48h 15µM (no result: NS1 function inh)
COc1ccccc1C(O)(C(=O)NNc1cccc(C)c1)c1ccccc1OC	Pf growth 96h 2.6µM
COc1ccc(N2CSC3=C(C#N)C(c4cc(OC)c(OC)cc4OC)CC(=O)N3C2)c(OC)c1 (stereo unspecified)	none (no result: Pf growth 48h)
COc1ccc(C(=O)n2nc(C)c(Br)c2C)cc1	Pf growth 96h 0.47µM, Pf growth 48h inconclusive
O=C(OCc1cccc(C(F)(F)F)c1)c1cc([N+](=O)[O-])ccc1N1CCOCC1	Pf growth 96h inconclusive, Pf growth 48h inconclusive (no result: NS1 function inh)
COc1ccc(COC(=O)c2sc3nc4n(c(=O)c3c2C)CCC4)cc1	Pf growth 96h inconclusive, Pf growth 48h 9.28µM (no result: NS1 function inh)
C/C(=N\NC(=O)c1ccc(F)cc1)c1ccccn1	Pf growth 48h inconclusive
COc1cc2cc(CN(Cc3nnnn3Cc3ccco3)C3CCCCC3)c(=O)[nH]c2cc1OC	Pf growth 48h 8.3µM (no result: Pf growth 96h)
Cc1ccc(N(CC(=O)N2CCc3ccccc3C2)S(C)(=O)=O)cc1	Pf growth 96h inconclusive
CN(CCCNC(=O)c1cc2c(Cl)nc3ccccc3c2s1)Cc1ccccc1	Pf growth 96h inconclusive, Pf growth 48h 3.3µM (no result: NS1 function inh)
Oc1c(C(c2cccs2)N2CCN(c3ccccc3)CC2)ccc2cccnc12 (stereo unspecified)	Pf growth 96h inconclusive, Pf growth 48h inconclusive (no result: SARS PLpro yeast)
O=C1C2CC=C(Cl)CC2C(=O)N1CCC[n+]1cccc2ccccc21 (stereo unspecified)	Pf growth 96h inconclusive, Pf growth 48h 9.3µM
O=C(O)C[C@H](Sc1ccccc1)c1ccccc1	none (no result: SARS PLpro yeast, Pf growth 96h, Pf growth 48h)
Cc1ccc(S(=O)(=O)C(C#N)c2nc3ccccc3nc2N2CC(C)OC(C)C2)cc1C (stereo unspecified)	Pf growth 96h inconclusive, Pf growth 48h 13.1µM
O=C(CCC(=O)N(CC(=O)NC1CCCCC1)Cc1ccc(F)cc1)Nc1nccs1	none
O=P(O)(OP(=O)(O)c1ccccc1)c1ccccc1 (tested in a mixture with another compound)	none (no result: SARS PLpro yeast, Pf growth 96h, Pf growth 48h)
CC(C)C[C@H](NC(=O)c1[nH]cnc1C(=O)N[C@@H](C)C(=O)OC(C)(C)C)C(=O)OC(C)(C)C	Pf growth 96h 9.3µM, Pf growth 48h 7.4µM
C/C(=N/NC(=O)c1cnccn1)c1cccs1	none
Cn1cc(Br)c(-c2cccc(NC(=O)CC(C)(C)CC(=O)O)c2)n1	none
CCC(C)n1ncn(-c2ccc(N3CCN(c4ccc(OCC5COC(Cn6cncn6)(c6ccc(Cl)cc6Cl)O5)cc4)CC3)cc2)c1=O (stereo unspecified)	Pf growth 48h 3.38µM
Cc1c(NC(=O)C2CCCN2S(=O)(=O)c2ccc(Cl)cc2)c(=O)n(-c2ccccc2)n1C (stereo unspecified)	Pf growth 96h inconclusive (no result: Pf growth 48h)
COc1cc(NCCCC(C)N)c2ncccc2c1 (stereo unspecified)	Pf growth 96h 0.85µM, NS1 function inh inconclusive, Pf growth 48h 0.26µM
COc1ccc(NC(=O)c2cc(-c3cc(C)ccc3O)n[nH]2)cc1Cl	Pf growth 96h inconclusive, Pf growth 48h 2.1µM
CC(C)c1ccc(N=C(N)N=C(N)N)cc1	Pf growth 96h inconclusive (no result: NS1 function inh)
CC(C)NC(=O)c1ccccc1S(=O)(=O)c1ccccc1C#N	none
CC(C)(C)OC(=O)CN1C(=O)C(Sc2n[nH]c(-c3ccccc3)n2)CCc2ccccc21 (stereo unspecified)	Pf growth 96h 1.5µM, Pf growth 48h inconclusive
COc1ccc(/C=N/NC(=O)c2ccc(CN3c4cccc5cccc(c45)S3(=O)=O)cc2)cc1	Pf growth 96h inconclusive, NS1 function inh inconclusive, Pf growth 48h inconclusive
COc1ccc(N(CC(=O)N2CC=C(c3ccccc3)CC2)S(=O)(=O)c2c(C)noc2C)cc1	Pf growth 96h 3.7µM (no result: Pf growth 48h)
